# Measured values as given in article PMC7862700, “An all-to-all approach to the identification of sequence-specific readers for epigenetic DNA modifications on cytosine”.
# How the values were obtained:
# Assay in all cases: DAPPL (digital affinity profiling via proximity ligation, sequencing); 10 mM Tris-HCl pH 7.5, 50 mM NaCl, 1 mM DTT, 4% glycerol, room temperature, 30 min; GST-TFs on glutathione beads, 16-mer random dsDNA library, 0.1% formaldehyde crosslink after washing; high values mean tight binding
# FLI1 = molecular target: T1, FLI1 (Homo sapiens, UniProt Q01543 1-452); conditions: protein: recombinant; tags: N-terminal GST; dsDNA, one strand shown
# T1 sequence: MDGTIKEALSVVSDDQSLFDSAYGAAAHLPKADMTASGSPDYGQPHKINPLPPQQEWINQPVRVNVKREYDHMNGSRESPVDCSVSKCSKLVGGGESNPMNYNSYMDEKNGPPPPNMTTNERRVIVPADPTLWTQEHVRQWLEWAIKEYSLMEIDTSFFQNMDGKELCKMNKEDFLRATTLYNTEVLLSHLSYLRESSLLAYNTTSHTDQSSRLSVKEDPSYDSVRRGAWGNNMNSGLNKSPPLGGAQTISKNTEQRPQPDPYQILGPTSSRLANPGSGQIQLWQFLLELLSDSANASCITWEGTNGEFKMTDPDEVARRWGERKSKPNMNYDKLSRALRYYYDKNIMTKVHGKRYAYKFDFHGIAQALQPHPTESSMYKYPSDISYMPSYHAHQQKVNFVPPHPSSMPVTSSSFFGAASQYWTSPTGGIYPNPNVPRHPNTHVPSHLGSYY
# Summary of the method: (§1)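 Pools of DNA-barcoded human transcription factors, expressed in yeast as GST fusions on glutathione beads and combined with a tag-only sample, were incubated with 200 nmole of a 16-mer random double-stranded DNA library. Incubation took 30 min at room temperature in Tris/NaCl/DTT/glycerol buffer and was followed by washing, 0.1% formaldehyde crosslinking, proximity ligation (BsaI/T4 ligase, 1 h, 37 °C), PCR amplification and sequencing on an Illumina NextSeq500. Binding signal is the ratio of a hexamer's read frequency for a factor to its frequency for the tag-only sample.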
# ELK1 = molecular target: T2, ELK1 (Homo sapiens, UniProt P19419 1-428); conditions: protein: recombinant; tags: N-terminal GST; dsDNA, one strand shown
# T2 sequence: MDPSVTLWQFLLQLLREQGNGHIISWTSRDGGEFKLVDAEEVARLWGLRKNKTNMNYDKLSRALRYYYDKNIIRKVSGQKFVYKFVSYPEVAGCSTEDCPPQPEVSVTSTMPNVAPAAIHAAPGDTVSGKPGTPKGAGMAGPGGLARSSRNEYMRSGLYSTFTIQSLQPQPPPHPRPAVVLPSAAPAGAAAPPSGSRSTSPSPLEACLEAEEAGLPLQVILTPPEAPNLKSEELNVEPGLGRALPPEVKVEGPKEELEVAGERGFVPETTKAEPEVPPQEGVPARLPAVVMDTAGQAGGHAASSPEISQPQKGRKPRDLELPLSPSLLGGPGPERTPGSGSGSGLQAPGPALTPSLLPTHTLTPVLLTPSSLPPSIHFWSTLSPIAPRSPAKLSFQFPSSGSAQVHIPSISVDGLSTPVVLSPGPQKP
# Summary of the method: as §1
# GABPA = molecular target: T3, GABPA (Homo sapiens, UniProt Q06546 1-454); conditions: protein: recombinant; tags: N-terminal GST; dsDNA, one strand shown
# T3 sequence: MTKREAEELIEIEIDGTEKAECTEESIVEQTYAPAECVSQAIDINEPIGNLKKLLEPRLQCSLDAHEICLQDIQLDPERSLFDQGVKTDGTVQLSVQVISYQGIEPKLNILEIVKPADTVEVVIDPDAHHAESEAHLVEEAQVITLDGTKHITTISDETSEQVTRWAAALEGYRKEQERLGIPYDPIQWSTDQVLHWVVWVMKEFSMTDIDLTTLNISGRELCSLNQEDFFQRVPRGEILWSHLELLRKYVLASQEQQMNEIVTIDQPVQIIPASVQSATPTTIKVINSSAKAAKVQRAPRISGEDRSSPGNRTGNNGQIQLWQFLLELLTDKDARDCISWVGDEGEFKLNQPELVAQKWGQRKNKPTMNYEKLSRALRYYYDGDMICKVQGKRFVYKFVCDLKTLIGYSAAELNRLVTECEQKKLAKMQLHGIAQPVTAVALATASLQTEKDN
# Summary of the method: as §1
# ERG = molecular target: T4, ERG (Homo sapiens, UniProt P11308 1-479); conditions: protein: recombinant; tags: N-terminal GST; dsDNA, one strand shown
# T4 sequence: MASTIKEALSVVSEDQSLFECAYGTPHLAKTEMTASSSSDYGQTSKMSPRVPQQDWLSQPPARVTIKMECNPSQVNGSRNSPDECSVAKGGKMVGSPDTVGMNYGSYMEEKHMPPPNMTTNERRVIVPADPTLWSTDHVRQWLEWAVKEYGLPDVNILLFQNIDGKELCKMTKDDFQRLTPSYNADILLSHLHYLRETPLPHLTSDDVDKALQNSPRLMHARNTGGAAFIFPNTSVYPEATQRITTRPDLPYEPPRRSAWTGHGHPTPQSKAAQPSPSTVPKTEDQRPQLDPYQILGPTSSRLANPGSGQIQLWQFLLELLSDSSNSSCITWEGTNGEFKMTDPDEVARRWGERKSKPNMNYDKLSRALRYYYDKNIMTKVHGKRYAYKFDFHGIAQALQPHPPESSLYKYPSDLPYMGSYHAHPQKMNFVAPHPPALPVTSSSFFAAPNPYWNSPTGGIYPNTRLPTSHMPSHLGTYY
# Summary of the method: as §1
# ELF1 = ELF1 (Homo sapiens, UniProt P32519 1-619); conditions: protein: recombinant; tags: N-terminal GST; dsDNA, one strand shown
# Sequence of ELF1 (P32519 whole entry): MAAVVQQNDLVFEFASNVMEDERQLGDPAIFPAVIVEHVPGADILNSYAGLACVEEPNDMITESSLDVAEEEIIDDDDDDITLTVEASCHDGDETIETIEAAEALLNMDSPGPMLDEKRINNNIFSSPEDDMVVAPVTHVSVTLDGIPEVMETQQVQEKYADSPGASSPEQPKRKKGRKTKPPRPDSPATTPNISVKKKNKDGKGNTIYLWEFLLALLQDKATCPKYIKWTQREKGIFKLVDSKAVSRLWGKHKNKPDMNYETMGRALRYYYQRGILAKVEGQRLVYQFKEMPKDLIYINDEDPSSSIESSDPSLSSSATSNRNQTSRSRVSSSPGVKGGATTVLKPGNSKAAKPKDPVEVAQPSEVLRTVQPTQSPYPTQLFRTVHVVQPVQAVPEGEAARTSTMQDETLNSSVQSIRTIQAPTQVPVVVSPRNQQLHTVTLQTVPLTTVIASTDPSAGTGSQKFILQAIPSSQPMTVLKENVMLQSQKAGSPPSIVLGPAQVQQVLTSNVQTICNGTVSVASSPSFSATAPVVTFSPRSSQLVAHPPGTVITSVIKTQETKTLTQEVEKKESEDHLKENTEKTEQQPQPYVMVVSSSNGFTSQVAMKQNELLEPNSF
# Summary of the method: as §1
# EHF = molecular target: T5, EHF (Homo sapiens, UniProt Q9NZC4 1-300); conditions: protein: recombinant; tags: N-terminal GST; dsDNA, one strand shown
# T5 sequence: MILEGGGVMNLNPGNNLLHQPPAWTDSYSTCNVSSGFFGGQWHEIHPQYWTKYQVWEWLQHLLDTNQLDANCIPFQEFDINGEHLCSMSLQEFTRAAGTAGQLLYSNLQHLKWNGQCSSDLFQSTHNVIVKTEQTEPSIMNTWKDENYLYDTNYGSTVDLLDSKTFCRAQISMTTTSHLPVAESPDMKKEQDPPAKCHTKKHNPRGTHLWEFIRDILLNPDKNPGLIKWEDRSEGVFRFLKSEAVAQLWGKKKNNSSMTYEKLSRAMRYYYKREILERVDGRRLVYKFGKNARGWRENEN
# Summary of the method: as §1
# SPI1 = SPI1 (Homo sapiens, UniProt P17947 1-270); conditions: protein: recombinant; tags: N-terminal GST; dsDNA, one strand shown
# Summary of the method: as §1
# SPIB = SPIB (Homo sapiens, UniProt Q01892 1-262); conditions: protein: recombinant; tags: N-terminal GST; dsDNA, one strand shown
# Sequence of SPIB (Q01892 whole entry): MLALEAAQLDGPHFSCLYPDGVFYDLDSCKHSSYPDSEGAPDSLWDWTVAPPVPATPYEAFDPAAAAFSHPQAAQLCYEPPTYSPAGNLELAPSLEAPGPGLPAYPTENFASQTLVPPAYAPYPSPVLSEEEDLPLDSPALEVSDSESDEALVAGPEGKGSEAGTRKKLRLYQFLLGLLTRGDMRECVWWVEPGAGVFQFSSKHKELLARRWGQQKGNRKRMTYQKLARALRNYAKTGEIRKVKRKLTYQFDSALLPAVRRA
# Summary of the method: as §1
# ELK3 = molecular target: T6, ELK3 (Homo sapiens, UniProt P41970 1-407); conditions: protein: recombinant; tags: N-terminal GST; dsDNA, one strand shown
# T6 sequence: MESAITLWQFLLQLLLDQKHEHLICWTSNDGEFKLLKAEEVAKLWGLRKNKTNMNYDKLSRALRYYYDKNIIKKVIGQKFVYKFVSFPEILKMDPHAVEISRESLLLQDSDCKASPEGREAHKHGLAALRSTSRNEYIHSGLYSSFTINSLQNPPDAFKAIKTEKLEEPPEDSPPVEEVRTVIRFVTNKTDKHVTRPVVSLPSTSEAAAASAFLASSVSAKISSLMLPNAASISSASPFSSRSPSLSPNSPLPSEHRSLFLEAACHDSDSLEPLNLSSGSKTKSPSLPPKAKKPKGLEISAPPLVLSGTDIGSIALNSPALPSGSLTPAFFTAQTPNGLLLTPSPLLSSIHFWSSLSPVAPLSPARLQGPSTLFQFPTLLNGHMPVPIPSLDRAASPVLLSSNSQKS
# Summary of the method: as §1
# FEV = molecular target: T7, FEV (Homo sapiens, UniProt Q99581 1-238); conditions: protein: recombinant; tags: N-terminal GST; dsDNA, one strand shown
# T7 sequence: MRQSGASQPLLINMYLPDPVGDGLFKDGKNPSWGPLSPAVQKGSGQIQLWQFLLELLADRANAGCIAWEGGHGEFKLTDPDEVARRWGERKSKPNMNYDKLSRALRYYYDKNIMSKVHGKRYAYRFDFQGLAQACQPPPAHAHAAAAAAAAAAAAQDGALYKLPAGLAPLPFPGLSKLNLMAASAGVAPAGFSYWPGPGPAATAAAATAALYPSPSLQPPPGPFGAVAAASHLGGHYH
# Summary of the method: as §1
# ETV5 = ETV5 (Homo sapiens, UniProt P41161 1-510); conditions: protein: recombinant; tags: N-terminal GST; dsDNA, one strand shown
# Sequence of ETV5 (P41161 whole entry): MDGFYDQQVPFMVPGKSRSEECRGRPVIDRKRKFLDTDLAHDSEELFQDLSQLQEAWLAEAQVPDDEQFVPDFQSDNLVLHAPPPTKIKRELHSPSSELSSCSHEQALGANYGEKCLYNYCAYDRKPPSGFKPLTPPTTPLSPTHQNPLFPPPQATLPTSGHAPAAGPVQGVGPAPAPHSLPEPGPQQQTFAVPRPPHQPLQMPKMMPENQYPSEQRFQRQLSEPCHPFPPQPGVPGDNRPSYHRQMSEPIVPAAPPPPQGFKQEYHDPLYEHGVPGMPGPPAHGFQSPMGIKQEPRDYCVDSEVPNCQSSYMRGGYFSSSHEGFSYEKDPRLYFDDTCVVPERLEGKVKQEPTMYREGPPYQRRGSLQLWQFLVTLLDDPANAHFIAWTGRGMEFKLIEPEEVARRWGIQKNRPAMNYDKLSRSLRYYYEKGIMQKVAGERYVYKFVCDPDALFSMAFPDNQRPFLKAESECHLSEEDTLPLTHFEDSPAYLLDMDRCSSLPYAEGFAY
# Summary of the method: as §1
# HSF1 = HSF1 (Homo sapiens, UniProt Q00613 1-529); conditions: protein: recombinant; tags: N-terminal GST; chain copies: 3; dsDNA, one strand shown
# Sequence of HSF1 (Q00613 whole entry): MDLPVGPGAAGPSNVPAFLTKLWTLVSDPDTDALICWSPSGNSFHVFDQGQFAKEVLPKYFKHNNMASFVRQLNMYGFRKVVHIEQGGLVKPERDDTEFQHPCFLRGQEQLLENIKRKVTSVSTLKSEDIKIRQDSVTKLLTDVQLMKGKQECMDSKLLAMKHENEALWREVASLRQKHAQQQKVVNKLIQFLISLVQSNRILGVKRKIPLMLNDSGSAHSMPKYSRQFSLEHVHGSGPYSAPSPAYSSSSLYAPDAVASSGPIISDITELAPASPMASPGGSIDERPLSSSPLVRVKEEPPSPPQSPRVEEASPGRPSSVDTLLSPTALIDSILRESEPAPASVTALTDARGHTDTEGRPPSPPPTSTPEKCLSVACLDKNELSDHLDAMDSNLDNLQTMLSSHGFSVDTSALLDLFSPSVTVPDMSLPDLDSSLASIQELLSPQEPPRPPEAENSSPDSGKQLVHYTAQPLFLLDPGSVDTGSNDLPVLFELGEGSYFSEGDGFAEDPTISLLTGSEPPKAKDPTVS
# Summary of the method: as §1
# SPIC = molecular target: T8, SPIC (Homo sapiens, UniProt Q8N5J4 1-248); conditions: protein: recombinant; tags: N-terminal GST; dsDNA, one strand shown
# T8 sequence: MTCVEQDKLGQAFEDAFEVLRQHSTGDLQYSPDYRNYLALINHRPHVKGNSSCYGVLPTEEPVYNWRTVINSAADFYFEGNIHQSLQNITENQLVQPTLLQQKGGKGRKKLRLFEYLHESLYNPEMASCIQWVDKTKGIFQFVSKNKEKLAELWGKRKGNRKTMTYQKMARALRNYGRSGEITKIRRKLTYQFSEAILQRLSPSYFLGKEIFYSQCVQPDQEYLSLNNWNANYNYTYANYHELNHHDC
# Summary of the method: as §1
# ELF4 = ELF4 (Homo sapiens, UniProt Q99607 1-663); conditions: protein: recombinant; tags: N-terminal GST; dsDNA, one strand shown
# Sequence of ELF4 (Q99607 whole entry): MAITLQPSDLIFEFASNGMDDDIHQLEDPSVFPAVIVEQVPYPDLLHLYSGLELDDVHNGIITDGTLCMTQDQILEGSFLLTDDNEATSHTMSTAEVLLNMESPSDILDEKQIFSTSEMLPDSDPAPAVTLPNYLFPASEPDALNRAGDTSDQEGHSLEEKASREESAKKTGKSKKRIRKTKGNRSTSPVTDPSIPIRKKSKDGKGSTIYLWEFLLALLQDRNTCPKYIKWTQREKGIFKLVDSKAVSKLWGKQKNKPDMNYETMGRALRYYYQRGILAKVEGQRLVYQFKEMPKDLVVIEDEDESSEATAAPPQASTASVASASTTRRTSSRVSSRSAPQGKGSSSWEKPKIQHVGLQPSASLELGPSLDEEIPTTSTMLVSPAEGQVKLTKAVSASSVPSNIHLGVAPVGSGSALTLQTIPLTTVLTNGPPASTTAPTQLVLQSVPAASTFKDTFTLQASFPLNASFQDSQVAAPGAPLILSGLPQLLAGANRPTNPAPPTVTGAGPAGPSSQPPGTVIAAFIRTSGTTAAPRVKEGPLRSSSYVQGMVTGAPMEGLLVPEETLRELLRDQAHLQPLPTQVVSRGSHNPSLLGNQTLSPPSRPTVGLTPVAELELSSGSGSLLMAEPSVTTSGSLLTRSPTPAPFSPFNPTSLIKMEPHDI
# Summary of the method: as §1
# ELK4 = molecular target: T9, ELK4 (Homo sapiens, UniProt P28324-2 1-405); conditions: protein: recombinant; tags: N-terminal GST; dsDNA, one strand shown
# T9 sequence: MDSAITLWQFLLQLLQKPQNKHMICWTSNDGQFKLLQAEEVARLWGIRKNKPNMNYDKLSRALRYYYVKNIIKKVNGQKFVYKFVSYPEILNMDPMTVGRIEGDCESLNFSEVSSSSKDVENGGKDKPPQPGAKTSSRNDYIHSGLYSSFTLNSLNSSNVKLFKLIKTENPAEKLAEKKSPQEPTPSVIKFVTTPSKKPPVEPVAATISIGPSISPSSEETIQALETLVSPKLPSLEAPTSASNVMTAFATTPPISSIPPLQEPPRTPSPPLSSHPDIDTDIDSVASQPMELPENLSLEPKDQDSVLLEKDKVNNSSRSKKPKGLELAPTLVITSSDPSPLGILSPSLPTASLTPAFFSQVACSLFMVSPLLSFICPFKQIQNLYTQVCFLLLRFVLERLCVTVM
# Summary of the method: as §1
# ETV2 = molecular target: T10, ETV2 (Homo sapiens, UniProt O00321 1-342); conditions: protein: recombinant; tags: N-terminal GST; dsDNA, one strand shown
# T10 sequence: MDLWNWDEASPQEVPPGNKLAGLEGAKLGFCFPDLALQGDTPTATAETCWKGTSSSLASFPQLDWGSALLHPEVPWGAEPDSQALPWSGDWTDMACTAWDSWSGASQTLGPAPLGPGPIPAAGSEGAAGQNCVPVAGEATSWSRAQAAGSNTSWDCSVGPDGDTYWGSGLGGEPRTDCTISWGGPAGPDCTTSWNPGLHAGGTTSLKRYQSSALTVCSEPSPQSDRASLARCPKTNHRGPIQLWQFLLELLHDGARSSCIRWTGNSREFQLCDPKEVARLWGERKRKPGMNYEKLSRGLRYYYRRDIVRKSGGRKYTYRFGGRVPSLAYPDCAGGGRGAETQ
# Summary of the method: as §1
# ELF3 = molecular target: T11, ELF3 (Homo sapiens, UniProt P78545 1-371); conditions: protein: recombinant; tags: N-terminal GST; dsDNA, one strand shown
# T11 sequence: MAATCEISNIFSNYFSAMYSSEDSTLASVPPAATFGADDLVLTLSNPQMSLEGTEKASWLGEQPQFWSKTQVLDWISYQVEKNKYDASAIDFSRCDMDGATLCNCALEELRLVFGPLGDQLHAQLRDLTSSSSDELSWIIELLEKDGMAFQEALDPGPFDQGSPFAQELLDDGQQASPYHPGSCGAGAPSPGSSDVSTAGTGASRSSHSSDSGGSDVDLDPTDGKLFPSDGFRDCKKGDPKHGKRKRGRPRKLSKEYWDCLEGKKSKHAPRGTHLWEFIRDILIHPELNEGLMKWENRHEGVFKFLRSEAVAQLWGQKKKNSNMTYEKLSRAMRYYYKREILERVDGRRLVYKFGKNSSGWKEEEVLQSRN
# Summary of the method: as §1
# CRX = CRX (Homo sapiens, UniProt O43186 1-299); conditions: protein: recombinant; tags: N-terminal GST; dsDNA, one strand shown
# Sequence of CRX (O43186 whole entry): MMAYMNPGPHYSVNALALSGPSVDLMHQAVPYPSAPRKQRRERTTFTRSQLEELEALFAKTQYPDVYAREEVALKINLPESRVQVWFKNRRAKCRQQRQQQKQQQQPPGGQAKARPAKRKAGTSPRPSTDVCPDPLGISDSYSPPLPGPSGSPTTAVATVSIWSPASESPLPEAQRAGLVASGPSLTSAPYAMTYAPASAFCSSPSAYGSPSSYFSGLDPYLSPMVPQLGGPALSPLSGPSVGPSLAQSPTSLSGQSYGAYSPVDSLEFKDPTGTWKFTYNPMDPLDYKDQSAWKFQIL
# Summary of the method: as §1
# ETV1 = ETV1 (Homo sapiens, UniProt P50549 1-477); conditions: protein: recombinant; tags: N-terminal GST; dsDNA, one strand shown
# Sequence of ETV1 (P50549 whole entry): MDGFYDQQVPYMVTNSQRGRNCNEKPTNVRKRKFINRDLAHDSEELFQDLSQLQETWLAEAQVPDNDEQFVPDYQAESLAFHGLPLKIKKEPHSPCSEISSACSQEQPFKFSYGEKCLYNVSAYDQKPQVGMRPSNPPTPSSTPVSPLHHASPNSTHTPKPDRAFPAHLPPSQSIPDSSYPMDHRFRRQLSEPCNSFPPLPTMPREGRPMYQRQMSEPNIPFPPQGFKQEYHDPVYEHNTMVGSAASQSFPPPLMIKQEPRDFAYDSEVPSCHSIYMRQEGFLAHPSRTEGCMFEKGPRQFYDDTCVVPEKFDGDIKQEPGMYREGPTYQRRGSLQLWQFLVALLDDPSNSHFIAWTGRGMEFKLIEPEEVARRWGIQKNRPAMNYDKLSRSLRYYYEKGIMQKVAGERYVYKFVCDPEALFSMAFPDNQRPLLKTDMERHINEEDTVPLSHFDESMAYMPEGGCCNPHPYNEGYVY
# Summary of the method: as §1
sequence,measurement,setting,value
TTTATC,binding signal,FLI1,"1.25 fold enrichment (6-mer frequency, TF over GST control)"
same,binding signal,ELK1,"1.27 fold enrichment (6-mer frequency, TF over GST control)"
same,binding signal,GABPA,"1.25 fold enrichment (6-mer frequency, TF over GST control)"
same,binding signal,ERG,"1.22 fold enrichment (6-mer frequency, TF over GST control)"
same,binding signal,ELF1,"1.21 fold enrichment (6-mer frequency, TF over GST control)"
same,binding signal,EHF,"1.36 fold enrichment (6-mer frequency, TF over GST control)"
same,binding signal,SPI1,"1.26 fold enrichment (6-mer frequency, TF over GST control)"
same,binding signal,SPIB,"1.28 fold enrichment (6-mer frequency, TF over GST control)"
same,binding signal,ELK3,"1.37 fold enrichment (6-mer frequency, TF over GST control)"
same,binding signal,FEV,"1.14 fold enrichment (6-mer frequency, TF over GST control)"
same,binding signal,ETV5,"1.2 fold enrichment (6-mer frequency, TF over GST control)"
same,binding signal,HSF1,"1.65 fold enrichment (6-mer frequency, TF over GST control)"
same,binding signal,SPIC,"1.26 fold enrichment (6-mer frequency, TF over GST control)"
same,binding signal,ELF4,"1.2 fold enrichment (6-mer frequency, TF over GST control)"
same,binding signal,ELK4,"1.4 fold enrichment (6-mer frequency, TF over GST control)"
same,binding signal,ETV2,"1.24 fold enrichment (6-mer frequency, TF over GST control)"
same,binding signal,ELF3,"1.18 fold enrichment (6-mer frequency, TF over GST control)"
same,binding signal,CRX,"2.15 fold enrichment (6-mer frequency, TF over GST control)"
same,binding signal,ETV1,"1.18 fold enrichment (6-mer frequency, TF over GST control)"
